Compounds without any hit were thinned out: in the full panel of roughly 83,000, 20% have a hit.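 Single-dose data. Exposure time 48 hours. Values below 10 considered active.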 Unmarked numbers belong to inactive results. Activity calls are given as the source filed them.
Legend:
Experiment in all cases: NCI-60 one-dose screen, 48 h (100 = growth as untreated, 0 = no growth, -100 = all killed)
HCT-15 colon = settings: 10 µM unless noted
HT29 colon = settings: 10 µM unless noted
SNB-75 CNS = settings: 10 µM unless noted
SNB-19 CNS = settings: 10 µM unless noted
U251 CNS = settings: 10 µM unless noted
PC-3 prostate = settings: 10 µM unless noted
UACC-62 melanoma = settings: 10 µM unless noted
LOX IMVI melanoma = settings: 10 µM unless noted
SK-MEL-28 melanoma = settings: 10 µM unless noted
SK-MEL-2 melanoma = settings: 10 µM unless noted
EKVX NSCLC = settings: 10 µM unless noted
SN12C renal = settings: 10 µM unless noted
UO-31 renal = settings: 10 µM unless noted
TK-10 renal = settings: 10 µM unless noted
ACHN renal = settings: 10 µM unless noted
CAKI-1 renal = settings: 10 µM unless noted
A498 renal = settings: 10 µM
HL-60(TB) leukemia = settings: 10 µM unless noted
CCRF-CEM leukemia = settings: 10 µM unless noted
SK-MEL-5 melanoma = settings: 10 µM unless noted

Compound	growth (HCT-15 colon)	growth (HT29 colon)	growth (SNB-75 CNS)	growth (SNB-19 CNS)	growth (U251 CNS)	growth (PC-3 prostate)	growth (UACC-62 melanoma)	growth (LOX IMVI melanoma)	growth (SK-MEL-28 melanoma)	growth (SK-MEL-2 melanoma)	growth (EKVX NSCLC)	growth (SN12C renal)	growth (UO-31 renal)	growth (TK-10 renal)	growth (ACHN renal)	growth (CAKI-1 renal)	growth (A498 renal)	growth (HL-60(TB) leukemia)	growth (CCRF-CEM leukemia)	growth (SK-MEL-5 melanoma)
CCCCCCCCCCCCCCCCCCOc1ccccc1COP(=O)(O)OOCC[N+](C)(C)C	41.2%	-11.4% (active)	-4.01% (active)	-13.9% (active)	-58.8% (active)	-25.5% (active)	-11.5% (active)	-88.1% (active)	21.4%	35.9%	11.4%	-6.04% (active)	38.5%	3.59% (active)	8.89% (active)	1.63% (active)	52.6%	-42% (active)	-12.8% (active)	–
Cn1cc(-c2csc(-c3cn(CCN4CCOCC4)c4ccccc34)n2)c2cccnc21	46.5%	70.4%	74.5%	84.4%	67.3%	20.5%	–	67.1%	–	68.8%	55.1%	77.4%	34.9%	87.9%	63%	–	85.1%	36.1%	36.9%	17.6%
COc1cc2c(c(OC)c1OC)-c1ccc([O-])c(=O)cc1[C@@H](NC(C)=O)CC2.COc1cc2c(c(OC)c1OC)-c1ccc([O-])c(=O)cc1[C@@H](NC(C)=O)CC2.[Cu+2]	15.8%	9.61% (active)	50.1%	25.2%	22.3%	35.1%	23.5%	36.3%	48.5%	-4.65% (active)	62%	43.5%	22.2%	71.7%	53.6%	34.1%	14.9%	-44.9% (active)	9.3% (active)	–
O=C1CCC2(O)[C@@H]3Cc4ccc(O)c5c4[C@]2(CCN3Cc2ccoc2)C1O5 (some centres not stated)	100%	102%	85.1%	101%	101%	44.2%	109%	92.2%	115%	106%	–	97.9%	78.8%	102%	98%	99.3%	108%	–	98.5%	–
C/C=C(\C)C(=O)O[C@@H]1C(O)[C@H]2OC(COC(=O)CCC(=O)CCCCCC[C@H](CCCCC)O[C@@H]3OC(C)[C@H](OC(C)=O)C(O)[C@H]3O2)[C@H]1OC(=O)/C=C/c1ccccc1 (some centres not stated)	13%	5.27% (active)	1.65% (active)	34.7%	8.26% (active)	21.3%	-46.8% (active)	-49.9% (active)	18.5%	-1.53% (active)	24.1%	17.2%	15%	11.7%	12%	–	14.8%	17.8%	24.2%	–
COC(=O)[C@H](Cc1c[nH]c2ccccc12)NC(=O)[C@@H](OC)[C@@H]1Cc2cc3cc(OC4CC(OC5CC(O)C(O)C(C)O5)C(O)C(C)O4)c(C)c(O)c3c(O)c2C(=O)[C@H]1OC1CC(OC2CC(OC3CC(C)(O)C(O)C(C)O3)C(O)C(C)O2)C(O)C(C)O1 (some centres not stated)	15.9%	4.98% (active)	-88.5% (active)	7.09% (active)	6.13% (active)	-10.4% (active)	–	-3.17% (active)	-27.9% (active)	–	3.61% (active)	10.6%	-6.63% (active)	8.12% (active)	–	–	-52.8% (active)	-8.66% (active)	5.66% (active)	-72.1% (active)
CC(C)=CC1C(C(=O)OCc2cccc(Oc3ccccc3)c2)C1(C)C (configuration not stated)	98.9%	86.5%	115%	98.4%	98.6%	92.8%	78.4%	93.4%	119%	108%	82.4%	94.5%	76.5%	96.6%	91.6%	59.6%	69.6%	119%	102%	–
Cn1cc(-c2csc(-c3cn(CCCCN4CCCCC4)c4ccc(F)cc34)n2)c2cccnc21	76%	-73.5% (active)	68.8%	87.1%	80.7%	68.4%	–	75.9%	–	97.4%	89%	75.7%	20.6%	106%	54.6%	–	81.5%	-0.887% (active)	-60.5% (active)	-100% (active)

— PubChem BioAssay (NCI)
